Bioassay records deposited in PubChem BioAssay by Paczesny and Yang Labs, IUPUI and University of Michigan.
ST2 IL33 inh – blocks human ST2 binding to IL-33 | Q01638 | AlphaLISA ST2-Fc/biotin-IL-33 interaction, 1 h | inhibition, % for hits at 17 µM | hit rate 2.3% among 78,000; in the data active means inhibition above about 30%
Target sequence (Q01638 whole entry, looked up): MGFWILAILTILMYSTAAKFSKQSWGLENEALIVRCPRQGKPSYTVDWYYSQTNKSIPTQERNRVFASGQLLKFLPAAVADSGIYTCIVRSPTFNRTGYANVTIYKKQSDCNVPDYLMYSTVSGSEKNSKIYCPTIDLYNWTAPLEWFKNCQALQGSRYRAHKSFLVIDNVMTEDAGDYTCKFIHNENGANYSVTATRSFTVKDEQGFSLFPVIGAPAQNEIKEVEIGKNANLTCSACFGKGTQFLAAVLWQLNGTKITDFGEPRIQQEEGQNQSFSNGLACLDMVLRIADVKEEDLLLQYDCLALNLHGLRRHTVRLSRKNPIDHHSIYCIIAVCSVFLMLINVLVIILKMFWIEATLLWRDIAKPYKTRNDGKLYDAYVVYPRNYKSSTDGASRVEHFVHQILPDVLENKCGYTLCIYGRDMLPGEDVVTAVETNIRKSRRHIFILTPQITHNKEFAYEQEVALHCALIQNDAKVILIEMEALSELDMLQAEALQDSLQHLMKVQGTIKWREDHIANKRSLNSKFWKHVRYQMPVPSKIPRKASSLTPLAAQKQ
A number is an active result; i = inactive; ! = not active in a repeat. This excerpt belongs to a sample that is enriched for hits.

SMILES	ST2 IL33 inh
COc1ccc2c(c1)C(C)=CC(C)(C)N2	42.0%
COCCNC(=S)N[C@H]1C[C@H]2C(=O)NC[C@@H](CCC(=O)N3CCOCC3)N2C1	i
Cc1[nH]cnc1CN1CCOC(CCc2ccccc2)C1 (configuration not stated)	i
N=C1S/C(=C\c2ccc(O)cc2)C(=O)N1c1ccc(F)cc1	i
CCc1ccc(OCCOc2ccc(C=O)cc2OC)cc1	i
COc1ccccc1/C=C1\N=C(c2ccc(C)c([N+](=O)[O-])c2)OC1=O	i
CC(C)C(=O)Nc1ccc(-c2nc3cc(C(C)C)ccc3o2)cc1	i
COc1cccc(-c2noc(-c3ccc(N4CCCC(CO)C4)nc3)n2)c1OC (configuration not stated)	i
CCCc1cc(NCCCCO)n2c(nc3ccccc32)c1C#N	i
O=C(NC1CCCCCC1)C1CCN(Cc2c(F)cccc2Cl)CC1	i
Cc1cc(S(=O)(=O)n2nnc3ccccc32)ccc1Cl	i
O=C(O)c1ccc2ccccc2n1	i
COc1cc(F)ccc1CN1CC[C@@H](N2CCN(CCc3ccccc3)CC2)[C@H](O)C1	i
COCC1(C(=O)NCCN2CCOC2=O)CCC1	i
COc1ccc(Cc2cnc(NC(=O)COc3ccccc3OC)s2)cc1	i
c1ccc(C2Oc3ccccc3C3CC(c4cccs4)=NN32)cc1 (configuration not stated)	34%
CC(C)NC(=O)CSc1nc(-c2cccc(Cl)c2)nc2cc(=O)[nH]n12	96.0%
COc1ccc(C(=O)CC2(O)C(=O)Nc3ccc(Cl)cc32)cc1OC (configuration not stated)	i
CC(=O)Nc1ccc(-c2ccc(=O)n3c2[C@@H]2C[C@@H](CN(C(=O)Nc4cccc(C#N)c4)C2)C3)cc1	i
COc1ccc(C2CC(c3ccc(Br)cc3)=NN2S(=O)(=O)c2ccccc2)cc1 (configuration not stated)	34%
Cc1nn(-c2cccc(Cl)c2)c2c1C(c1cccc([N+](=O)[O-])c1)C(C#N)=C(N)O2 (configuration not stated)	45.0%
Cc1ccc(-c2noc(CCC(=O)NCCC(C)C)n2)cc1	i
COC(=O)c1ccc(-c2nc(CN(C)C(C)c3ccon3)c(C)o2)cc1 (configuration not stated)	i
O=C(Nc1nc(-c2ccc3c(c2)OCO3)cs1)c1cc(=O)c2ccccc2o1	45%!
COc1ccc(Cl)cc1C(=O)Nc1ccc(C)c(-c2nc3ncccc3o2)c1	35%
SMILES	ST2 IL33 inh
c1ccc(CNc2nc(-c3ccccn3)cs2)cc1	36%
COC1=CC(=O)OCC1O (configuration not stated)	i
O=[N+]([O-])c1ccc(C2SCCN2S(=O)(=O)c2ccc(F)cc2)cc1 (configuration not stated)	i
CC1(C)CC(N2C(=O)OC(C)([C@H]3CC4C=CC3C4)C2(C)O)CC(C)(C)N1 (some centres not stated)	98.0%
Cc1ccc(C(=O)c2ccccc2C(=O)O)c(C)c1	i
O=C(O)COc1ccc(NC(=O)C2CCCCC2)cc1	i
COc1ccc(/C=C/c2nc3ccccc3c(=O)n2Cc2ccccc2)cc1	i
Cc1cc(NC2CCCCC2)nc(-c2ccccc2O)n1	i
COc1cc2c(cc1OC)C(C(=O)Nc1ccc(C)c(F)c1)C(c1cccs1)N(C)C2=O (configuration not stated)	i
CCc1cn[nH]c1C1CCN(C(=O)c2cc(CC(C)C)nn2CC)CC1	i
COc1ccc(C[C@H](NC(=O)C2=C[C@@H](NC(=O)c3ccc(C)cc3)[C@@H](O)[C@H](O)C2)C(N)=O)cc1	i
Cc1ccc(S(=O)(=O)N2CCN(c3nc(-c4ccc(C)o4)cs3)CC2)cc1	37%
CCC(Sc1nc(C)cc(C)n1)C(=O)Nc1cc(C)on1 (configuration not stated)	i
C=C(C)C1CCC2(C(=O)O)CCC3(C(=O)O)C(CCC4C5(C)CCC(O)C(C)(C(=O)O)C5CCC43C)C12 (configuration not stated)	i
CCn1c(=O)ccc2cc(OC)ccc21	31.0%
CC(COc1ccc(C(C)C)cc1)NC(=O)c1cccs1 (configuration not stated)	i
Cc1noc(C)c1-c1nc(CC(C)C)nn1-c1ccc2c(c1)OCO2	i
O=C(COc1ccc(Cl)cc1)Nc1nc2ccccc2s1	i
COc1ccc(COC(=O)C2=C(C)NC(=O)NC2c2ccc(Cl)cc2)cc1 (configuration not stated)	i
COC(=O)c1ccccc1NC(=O)c1cc(-c2ccc3c(c2)OCO3)on1	i
O=S(=O)(c1cccc2nsnc12)N1CCN(C23CC4CC(CC(C4)C2)C3)CC1	i
Cc1ccc(C2=NN(C(=O)c3ccc(O)cc3)C(O)(C(F)(F)F)C2)cc1 (configuration not stated)	i
O=C(Nc1ccccc1)N1C[C@@H]2C[C@H](C1)c1ccc(-c3ccc(OC(F)(F)F)cc3)c(=O)n1C2	33.0%
C=CCc1cc(Cl)ccc1OCCNCCN	i
COc1ccccc1N/C=C(\C#N)c1nc(-c2ccc3c(c2)OCO3)cs1	41%
SMILES	ST2 IL33 inh
COc1cc(OC)c(NC(=O)c2cn(CC(C)C)c(=O)c3cc(OC)c(OC)cc23)cc1Cl	i
COCc1cc(C)nc(SCC(=O)c2ccc(C)cc2C)c1C#N	i
Cc1ccc(-c2nnc3s/c(=C\c4ccc(C)o4)c(=O)n23)cc1	i
CCNC(=O)C(C)NC1CCN(C(=O)OCC)CC1 (configuration not stated)	i
CCn1c(C2CCCN(Cc3cccn3-c3ncccn3)C2)nn(C)c1=O (configuration not stated)	i
CCOC(=O)c1c(C)oc2ccc(OC(=O)C(C)(C)C)cc12	i
COc1ccccc1N1C(=O)C2C(C(C)=O)=NN(c3ccc(C)cc3)C2C1=O (configuration not stated)	i
Cc1nc2c(C(=O)NCCCN3CCOCC3)cnn2c(C)c1Cc1ccc(F)cc1	i
COc1ccc(C2=Nc3ccccc3N=C(c3cc(OC)ccc3O)C2)cc1	i
Fc1ccc(C2CCCN2Cc2cnc(-c3ccco3)nc2)cc1 (configuration not stated)	i
COc1cc(/C=C2\C=C(c3ccc(Cl)cc3)OC2=O)c([N+](=O)[O-])cc1OC	i
CCOC(=O)C1(Cc2ccccc2Cl)CCN(C(=O)C#Cc2ccccc2)CC1	i
Cc1ccc(C(=O)N2CCN=C2SCc2ccccc2)cc1[N+](=O)[O-]	i
COc1ccc(NC(=O)c2ccc(C)cc2Cl)cc1Cl	i
COc1cc(O)cc(OC2OC(CO)C(O)C(O)C2O)c1 (configuration not stated)	i
CCC(C)C1N=C2c3ccccc3N=C(SCC(=O)NCc3ccccc3)N2C1=O (configuration not stated)	i
O=C1NC(=Nc2ccccc2)S/C1=C/c1cc2c(cc1Br)OCO2	i
CCOc1nc2c(c(=O)n(C)c(=O)n2C)n1Cc1ccccc1Cl	30%
CC(CCO)Nc1nc2c(c(=O)n(C)c(=O)n2C)n1Cc1ccccc1F (configuration not stated)	i
CNC(=O)c1cc2c(cn1)[nH]c1ccccc12	i
c1ccc2c(CN3CCOCC3)ccnc2c1	40.0%
CSc1nc2c(sc3ccccc32)c(=O)n1Cc1ccco1	i
Cc1nc2ccccc2nc1CN1CCCC(CO)(CCc2ccccc2)C1 (configuration not stated)	i
CN1CCN(C(=O)C2CNCCN2C(=O)c2ccc3ccccc3n2)CC1 (configuration not stated)	i
COc1cccc(NC(=O)/C(C#N)=C\c2cn(Cc3cccc(C)c3)c3ccccc23)c1	33.0%
Cc1cc(NC(=O)c2cc(-c3ccc4c(c3)OCO4)on2)no1	i
